Here are results for 36 compounds from PubChem BioAssay (NCI).

Holding throughout (test): NCI-60 one-dose screen, 48 h (100 = growth as untreated, 0 = no growth, -100 = all killed)
What all share (settings): 10 µM

The subject of assay [1] is BT-549 breast.
Assay [2] relates to MDA-MB-435 melanoma.
Assay [3] deals with SW-620 colon.
In assay [4] the test system is MCF7 breast.
Assay [5] has as its system HCT-116 colon.
Assay [6] deals with HCC-2998 colon.
Assay [7] deals with KM12 colon.

Each structure is given as a SMILES string. Compounds without any hit were thinned out: in the full panel of roughly 83,000, 20% have a hit.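 Assay: single dose, 48 h. Readout: percent growth (0 = no net growth; negative = cell death). Active: <10.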 Unmarked numbers belong to inactive results. Active and inactive are the calls of the source.

Take `O=C(Nc1cccc(-n2cc(-c3ccncc3)c(-c3ccc(O)c(Cl)c3)n2)c1)Nc1ccc(Cl)c(Cl)c1`: the growth in assay [1] is 1.9% (active); in assay [2], -16.7% (active); in assay [3], 6.85% (active); in assay [4], -0.812% (active); in assay [5], 1.72% (active); in assay [6] it was 20.5%. For the same compound, the growth in assay [7] is 0.41% (active).

Turning to `CN(C)c1ccc(-c2cc(-c3cccc(NS(C)(=O)=O)c3)nc(N)c2C#N)cc1`, the growth in assay [1] is 30.8%; in assay [2], -25.9% (active); in assay [3], 24.3%; in assay [4] it was 16.1%; in assay [5], 5.65% (active); in assay [6], -41.9% (active). In addition, the growth in assay [7] is -14.3% (active).

For `CNc1ncc(-c2ccc(C(F)(F)F)cc2)c(NC2CCCCCC2)n1`, the growth in assay [1] was 90.9%; in assay [2], 89.8%; in assay [3], 77.4%; in assay [4] it was 67.6%; in assay [5] it was 56%; in assay [6], 91.1%. Also, the growth in assay [7] is 74.1%.

Consider `CCN(CC)CCCC(C)Nc1nc(-c2ccc(OC)cc2)nc2cc(Cl)ccc12` (configuration not stated), for which the growth was 75.6% in assay [1]; 35% in assay [2]; 80.9% in assay [3]; 44.6% in assay [4]; 47.1% in assay [5]; 54.1% in assay [6]. The growth in assay [7] is 66.3%.

With `O=C(CSSCC(=O)c1ccc(Cl)cc1)c1ccc(Cl)cc1`, the growth is 84.9% in assay [1]; 47.9% in assay [2]; 51.1% in assay [3]; 86.7% in assay [4]; 35.4% in assay [5]; 63.1% in assay [6]. Besides, the growth in assay [7] was 44.8%.

For `O=C(N/N=C/c1ccccc1)C(Oc1ccccc1)c1ccccc1` (configuration not stated), the growth in assay [1] was 105%; in assay [2] it was 44%; in assay [3], 96.2%; in assay [4], 97.9%; in assay [5], 87.2%; in assay [6], 97.3%. The growth in assay [7] is 84.5%.

`CCCC1(CC(=O)O)OCCc2c1[nH]c1ccccc21` (configuration not stated): the growth in assay [1] was 119%; in assay [2], 106%; in assay [3], 115%; in assay [4], 102%; in assay [5], 107%; in assay [6], 69.9%. Further, in assay [7], the growth is 102%.

As to `COc1cc(CNCCCCCCN2C(=O)c3cccc4cccc(c34)C2=O)ccc1O`, the growth was 83.2% in assay [1]; 58.1% in assay [2]; 57.9% in assay [3]; 11.4% in assay [4]; 31.4% in assay [5]; -21.3% (active) in assay [6]. For the same compound, the growth in assay [7] was 72.3%.

As for `CCOC1(OCC)OC(c2ccccc2)=C(C#N)C(/C=C\c2ccccc2)C1(OCC)OCC` (configuration not stated), the growth in assay [1] was 95.3%; in assay [2], 97.2%; in assay [3], 83.2%; in assay [4], 77.4%; in assay [5], 53.9%; in assay [6] it was 83.1%. In assay [7], the growth was 84.3%.

With `O=C(Nc1cccc(-n2cc(-c3ccncc3)c(-c3ccc(O)c(Cl)c3)n2)c1)c1cc(C(F)(F)F)cc(C(F)(F)F)c1`, the growth in assay [1] is 79.7%; in assay [2] it was 52%; in assay [3], 67.7%; in assay [4], 27.3%; in assay [5] it was 44.1%; in assay [6], 33.3%. Also, in assay [7], the growth was 27.1%.

On to `Fc1cc(C(F)(F)F)ccc1-c1cncnc1NC1CCCCCC1`, for which the growth is 96% in assay [1]; 104% in assay [2]; 101% in assay [3]; 92.3% in assay [4]; 95.8% in assay [5]; 107% in assay [6]. The growth in assay [7] is 107%.

As for `COc1ccc(-c2nn(-c3cccc(NC(=O)Nc4ccccc4)c3)cc2-c2ccncc2)cc1Cl`, the growth in assay [1] was -40.9% (active); in assay [2], -66.5% (active); in assay [3] it was -19.7% (active); in assay [4], 0.285% (active); in assay [5], 5.36% (active); in assay [6], -71.1% (active). The growth in assay [7] was -16.2% (active).

For the compound `COc1ccc(-c2nc3sc(-c4ccc(OC)cc4)c(-c4ccc(OC)cc4)n3c2/C=C/c2ccc(C(C)C)cc2)cc1`, the growth was 98.6% in assay [1]; 98.7% in assay [2]; 99.7% in assay [3]; 90.4% in assay [4]; 94.4% in assay [5]; 111% in assay [6]. The growth in assay [7] was 102%.

Consider `COc1cc2cc3c(nc2cc1OC)CCN3Cc1ccc(NC(=O)c2ccc(Cl)c(C(F)(F)F)c2)cc1`, for which the growth in assay [1] was 112%; in assay [2], 95.6%; in assay [3], 114%; in assay [4] it was 15%; in assay [5] it was 93.4%; in assay [6], 91.2%. For the same compound, the growth in assay [7] was 109%.

As for `O=C(O)CCCCSc1ncnc2nc[nH]c12`, the growth is 106% in assay [1]; 99.3% in assay [2]; 109% in assay [3]; 99.2% in assay [4]; 103% in assay [5]; 108% in assay [6]. Besides, the growth in assay [7] was 102%.

In the case of `ClC(Cl)(Cl)c1nc2nccnc2[nH]1`, the growth in assay [1] is 103%; in assay [2] it was 102%; in assay [3] it was 107%; in assay [4] it was 94.1%; in assay [5], 103%; in assay [6] it was 122%. Moreover, in assay [7], the growth is 106%.

For the compound `O=C1CC[C@@H]2CCCC[C@@H]2C1`, the growth in assay [1] is 136%; in assay [2], 103%; in assay [3] it was 108%; in assay [4] it was 97.2%; in assay [5], 104%; in assay [6], 112%. In addition, the growth in assay [7] was 112%.

Regarding `O=[P@@]1(c2ccccc2)O[C@H](COCc2ccccc2)[C@@H](OCc2ccccc2)[C@H](OCc2ccccc2)[C@H]1O`, the growth in assay [1] was 56.9%; in assay [2], 95.6%; in assay [3] it was 104%; in assay [4] it was 51%; in assay [5] it was 69.8%; in assay [6], 103%. In addition, in assay [7], the growth was 98.1%.

On to `CCN(CC)CCN1CC(=O)Nc2cc(Cl)ccc21`, for which the growth in assay [1] is 107%; in assay [2] it was 98.8%; in assay [3], 86.4%; in assay [4], 104%; in assay [5], 102%; in assay [6], 102%. Besides, the growth in assay [7] is 103%.

On to `CCCCCCCCCCCCC1C/C=C\CCCC(=O)O1` (configuration not stated), for which the growth in assay [1] is 127%; in assay [2] it was 105%; in assay [3], 104%; in assay [4], 91.7%; in assay [5] it was 105%; in assay [6] it was 129%. Besides, the growth in assay [7] is 112%.

In the case of `COc1cc(-c2cc(/C=C/C(=O)c3ccc(Cl)c(Cl)c3)[nH]n2)cc(OC)c1OC`, the growth in assay [1] is 71%; in assay [2], 43%; in assay [3], 60.7%; in assay [4], 19.3%; in assay [5], 36%; in assay [6], 107%. Further, the growth in assay [7] was 26.2%.

Take `Cc1cc(N(CCCNc2ccnc3cc(Cl)ccc23)Cc2ccc3c(c2)OCO3)nc(N2CCOCC2)n1`: the growth was 12.3% in assay [1]; -13.6% (active) in assay [2]; 11.7% in assay [3]; 31.9% in assay [4]; 3.52% (active) in assay [5]; 25.7% in assay [6]. Also, the growth in assay [7] is 40.6%.

`COc1ccc(CN2CCC(N3CCCC3=O)c3cc(Cl)ccc32)cc1` (configuration not stated): the growth in assay [1] was 67.6%; in assay [2], 119%; in assay [3], 102%; in assay [4], 100%; in assay [5], 96.8%; in assay [6], 105%. In assay [7], the growth is 103%.

As for `Cc1ccc(CC#N)cc1C`, the growth is 124% in assay [1]; 88.4% in assay [2]; 109% in assay [3]; 104% in assay [4]; 93% in assay [5]; 103% in assay [6]. Further, in assay [7], the growth is 94.7%.

As to `Nc1c(C(=O)Nc2cccc(Br)c2)sc2nc3c(cc12)C(O)CCC3` (configuration not stated), the growth in assay [1] is 45.2%; in assay [2], -42.1% (active); in assay [3], 36.4%; in assay [4], 21%; in assay [5], 16.4%; in assay [6] it was 31.5%. Moreover, the growth in assay [7] was 22.8%.

As for `Nc1c(C(=O)Nc2ccccc2)sc2nc3c(cc12)C(O)CCC3` (configuration not stated), the growth was 66% in assay [1]; -27.2% (active) in assay [2]; 29.6% in assay [3]; 18.4% in assay [4]; 22% in assay [5]; 17.9% in assay [6]. The growth in assay [7] was 25.8%.

As to `N#Cc1cccc(OCc2nc(N)nc(N)c2-c2ccc(Cl)c(Cl)c2)c1`, the growth is 40.1% in assay [1]; 21.3% in assay [2]; 17.9% in assay [3]; 28.5% in assay [4]; 12.1% in assay [5]; 29.8% in assay [6]. In addition, the growth in assay [7] is 25.2%.

For the compound `Oc1[nH]c2ccc(Cl)cc2c1/C=c1/ccc2c(c1)N=C(c1cccs1)N=2`, the growth in assay [1] is 57.4%; in assay [2], 39%; in assay [3] it was 85.9%; in assay [4], 10.1%; in assay [5], 52.9%; in assay [6] it was 88.6%. Also, the growth in assay [7] was 58%.

Take `COc1cc(NC(=O)c2sc3nc4c(cc3c2N)C(O)CCC4)cc(OC)c1` (configuration not stated): the growth in assay [1] is 100%; in assay [2], 8.37% (active); in assay [3] it was 66.1%; in assay [4], 50.7%; in assay [5] it was 84.2%; in assay [6], 78.9%. In assay [7], the growth was 69.5%.

As for `CSC1=NCCCC1`, the growth in assay [1] was 108%; in assay [2], 108%; in assay [3], 114%; in assay [4], 97.8%; in assay [5], 109%; in assay [6] it was 115%. The growth in assay [7] was 113%.

As for `CCCCCCCCCCCCCC[n+]1ccc(C(N)=O)cc1`, the growth in assay [1] was -50.9% (active); in assay [2], 8.53% (active); in assay [3] it was 7.11% (active); in assay [4] it was 22.8%; in assay [5], 6.07% (active); in assay [6], 6.43% (active). In assay [7], the growth was -87.2% (active).

As to `FC(F)(F)c1ccc(-c2cnc(Cl)nc2N2CCC3(CC2)OCCO3)cc1`, the growth was 97.1% in assay [1]; 101% in assay [2]; 103% in assay [3]; 98.9% in assay [4]; 82.7% in assay [5]; 102% in assay [6]. In addition, in assay [7], the growth is 96.3%.

As to `Cn1c([N+](=O)[O-])cnc1/C=C1\Oc2ccccc2C1=O`, the growth in assay [1] was -28.6% (active); in assay [2], -86.8% (active); in assay [3], -36.3% (active); in assay [4] it was 1.82% (active); in assay [5] it was 1.88% (active); in assay [6], -73.6% (active). The growth in assay [7] is -17.4% (active).

In the case of `Cc1ccc(S(=O)(=O)OCCN(CCOS(=O)(=O)c2ccc(C)cc2)c2c[nH]c(=O)[nH]c2=O)cc1`, the growth is 112% in assay [1]; 103% in assay [2]; 110% in assay [3]; 99.2% in assay [4]; 108% in assay [5]; 128% in assay [6]. In addition, in assay [7], the growth is 116%.

As to `COc1ccc(-c2cc(-c3ccc(N(C)C)cc3)c(C#N)c(N3CCCC3)n2)cc1`, the growth in assay [1] was 74.4%; in assay [2], 90.4%; in assay [3], 94.4%; in assay [4], 103%; in assay [5], 67.7%; in assay [6], 83.6%. In assay [7], the growth was 95.4%.

As for `CC(C)C[C@H](NC(=O)[C@H](Cc1cccc2ccccc12)NS(=O)(=O)c1cccc2cccnc12)B(O)O`, the growth is -49.8% (active) in assay [1]; -52.2% (active) in assay [2]; -16% (active) in assay [3]; 9.94% (active) in assay [4]; -91.2% (active) in assay [5]; -89.2% (active) in assay [6]. Moreover, the growth in assay [7] was -73.8% (active).
